Test results from PubChem BioAssay AID652015 (National Center for Advancing Translational Sciences (NCATS), 2013).
Records with an inconclusive call do not appear. Calls of active or inactive are those of the source. Calls follow the shape of the dose curve; as a rule, active = well fitted inhibition curve with a large enough effect; inconclusive = small, poorly fitted or top-dose-only effect; inactive = no such curve, though single readings can be large or run the other way.

Target: Coelenterazine h 2-monooxygenase (Renilla reniformis) (UniProt P27652)
Assay: qHTS Assay for Inhibitors of Sea Pansy Luciferase from the GSK Published Protein Kinase Inhibitor Set
Conditions: purified Renilla luciferase, luminescence; series mostly up to 57.5 µM; activity change, negative = inhibition: at the top concentration
Outline: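 qHTS (roughly 60 uM down to 300 pM) against 1 nM Renilla luciferase, substrate coelenterazine h 5 uM, Tris acetate pH 7.5 buffer with NaCl, Tween-20 and BSA. Luminescence measured after an average 2 min incubation.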
Potency is read from the fitted curve at half-maximal effect.

Sequence of Coelenterazine h 2-monooxygenase (Renilla reniformis) (P27652 whole entry, looked up): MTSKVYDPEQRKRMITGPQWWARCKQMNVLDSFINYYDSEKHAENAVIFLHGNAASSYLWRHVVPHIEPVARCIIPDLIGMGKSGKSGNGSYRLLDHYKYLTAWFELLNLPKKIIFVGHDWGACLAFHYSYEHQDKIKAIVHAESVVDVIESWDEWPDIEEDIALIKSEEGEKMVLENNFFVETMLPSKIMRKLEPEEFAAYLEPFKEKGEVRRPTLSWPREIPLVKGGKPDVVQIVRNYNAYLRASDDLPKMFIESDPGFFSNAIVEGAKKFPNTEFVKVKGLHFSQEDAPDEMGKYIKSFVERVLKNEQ

| Compound | activity change, negative = inhibition | Potency |
| --- | --- | --- |
| c1ccc(-c2nc3n(c2-c2ccc4c(c2)OCO4)CCC3)nc1 | 24.2% (inactive) | – |
| O=C1NC(=O)C(c2ccccc2Cl)=C1Nc1cccc(O)c1 | 34.5% (inactive) | – |
| Cc1cc(O)cc(C)c1C=Cc1cncc(C(N)=O)c1 | 28.5% (inactive) | – |
| O=C(OC1CNC(C#Cc2cc3ncnc(Nc4ccc5c(cnn5Cc5ccccc5)c4)c3s2)C1)N1CCOCC1 (centres undefined) | 22.5% (inactive) | – |
| O=C(Nc1n[nH]c2cc(-c3ccccc3)ccc12)C1CC1 | 34.2% (inactive) | – |
| NS(=O)(=O)c1ccc(Nc2ncc(-c3ccccc3)o2)cc1 | 12.6% (inactive) | – |
| Nc1nc(-c2ccccn2)c(-c2ccc3ncccc3n2)s1 | 20.8% (inactive) | – |
| O=S(=O)(CCOCc1ccc(-c2ccc3ncnc(Nc4ccc(OCc5cccc(F)c5)c(Cl)c4)c3c2)o1)c1ccccc1 | 34.9% (inactive) | – |
| O=C1NC(=O)C(c2ccc(Cl)cc2)=C1Nc1ccc(Cl)c(C(=O)O)c1 | 21.8% (inactive) | – |
| Fc1cccc(COc2ccc(Nc3ncncc3C#Cc3ccccc3)cc2Cl)c1 | 46.2% (inactive) | – |
| c1ccc(-c2[nH]ncc2-c2ccnc(-c3ccc(OCCn4ccnc4)cc3)c2)nc1 | -9.9% (inactive) | – |
| CN1CCN(CCCNc2nc3ccc(Oc4ccc(NC(=O)Nc5cc(C(F)(F)F)ccc5F)cc4)cc3[nH]2)CC1 | – | 23.1 µM (active) |
| CN1CCN(Cc2ccc(-c3cc4ncnc(Nc5ccc(OCc6cccc(F)c6)c(Cl)c5)c4s3)o2)CC1 | – | 20.6 µM (active) |
| FC(F)(F)CNc1nccc(-c2cnn3ncccc23)n1 | 64.1% (inactive) | – |
| Cc1c2ccc(N(C)c3ccnc(Nc4cccc(S(N)(=O)=O)c4)n3)cc2nn1C | – | 18.3 µM (active) |
| CN(C)CCOc1ccc(-c2cc(-c3ccc4c(c3)CCC4=NO)c(-c3ccncc3)o2)cc1 | 0.341% (inactive) | – |
| O=C(Nc1n[nH]c2cc(-c3cc(F)ccc3F)ccc12)C1CC1 | 12.6% (inactive) | – |
| Cc1cc(-c2ccco2)cc(C)c1C=Cc1cncc(-c2nn[nH]n2)c1 | -3.41% (inactive) | – |
| CN(C)CCCn1c(-c2nonc2N)nc2cnccc21 | 11.9% (inactive) | – |
| FC(F)(F)c1ccc(-c2nn3ncccc3c2-c2ccnc(Nc3ccc4c(c3)OCCO4)n2)cc1 | 43% (inactive) | – |

| Compound | activity change, negative = inhibition | Potency |
| --- | --- | --- |
| Nc1nccc(-c2c(-c3ccc(F)cc3)ncn2CCCN2CCOCC2)n1 | 25.3% (inactive) | – |
| NS(=O)(=O)c1ccc(N=Nc2c(O)[nH]c3ccc(C(=O)NCc4ccncc4)cc23)cc1 | 40.3% (inactive) | – |
| COc1cc(C=NNc2ncnc3c2cnn3C(C)C)ccc1O | 5.48% (inactive) | – |
| COc1cc(Nc2ncc3c(C)nc(-c4cccc(Oc5ccccc5)c4)n3n2)cc(OC)c1OC | 13.9% (inactive) | – |
| O=C(OC1CNC(C#Cc2cc3ncnc(Nc4ccc(OCc5cccc(F)c5)c(Cl)c4)c3s2)C1)N1CCOCC1 (centres undefined) | 25.9% (inactive) | – |
| CCn1c(-c2nonc2N)nc2c(C#CC(C)(C)O)ncc(OCC3CCNCC3)c21 | 3.18% (inactive) | – |
| Cc1cccc(Nc2ncc(-c3ccccc3)o2)c1 | 38.5% (inactive) | – |
| CC(C)c1ccc(Nc2nccc(-c3cnn4ncccc34)n2)cc1 | 32.8% (inactive) | – |
| CS(=O)(=O)CCN(CC#N)Cc1ccc(-c2ccc3ncnc(Nc4ccc(OCc5cccc(F)c5)c(Cl)c4)c3c2)o1 | 54.8% (inactive) | – |
| Cc1ccc(-c2cc3c(NC(=O)C4CC4)ncnc3o2)cc1 | 6.69% (inactive) | – |
| Clc1ccc(-c2nn3ncccc3c2-c2ccnc(Nc3ccccc3)n2)cc1 | 49.5% (inactive) | – |
| CCCN(CCS(C)(=O)=O)Cc1ccc(-c2ccc3ncnc(Nc4ccc(OCc5cccc(F)c5)c(Cl)c4)c3c2)o1 | 42% (inactive) | – |
| c1cnn2ncc(-c3ccnc(Nc4ccc5c(c4)OCCO5)n3)c2c1 | 61% (inactive) | – |
| CCS(=O)(=O)c1ccc(OC)c(Nc2ncc(-c3cccc(C(C)=O)c3)o2)c1 | 5.78% (inactive) | – |
| CCOc1ccc2c(-c3ccnc(Nc4cc(OC)cc(C(F)(F)F)c4)n3)cnn2n1 | 39.9% (inactive) | – |
| Nc1nccc(-c2c(-c3ccc(F)cc3)ncn2C2CCC(O)CC2)n1 (centres undefined) | 9.21% (inactive) | – |
| CCn1c(-c2nonc2N)nc2cnc(Oc3cccc(NC(=O)c4ccc(N(C)C)cc4)c3)cc21 | 12.6% (inactive) | – |
| COc1cc2c(cc1Nc1nc(Nc3ccsc3C(N)=O)c3cc[nH]c3n1)N(C(=O)CN(C)C)CCC2(C)C | 25% (inactive) | – |
| COc1cccc(-n2ncc3c(NN=Cc4ccncc4)ncnc32)c1 | 37% (inactive) | – |
